Mdm2-MdmX inh: disrupts the human Mdm2-MdmX interaction; SaOS-2 split-luciferase Mdm2/MdmX complementation, luminescence; O15151+Q00987; inhibition, % at 8 µM; hit rate 3% among 330,000;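 active means inhibition of at least 50% at 8 µM in the primary screen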
Target sequence (O15151 whole entry, looked up): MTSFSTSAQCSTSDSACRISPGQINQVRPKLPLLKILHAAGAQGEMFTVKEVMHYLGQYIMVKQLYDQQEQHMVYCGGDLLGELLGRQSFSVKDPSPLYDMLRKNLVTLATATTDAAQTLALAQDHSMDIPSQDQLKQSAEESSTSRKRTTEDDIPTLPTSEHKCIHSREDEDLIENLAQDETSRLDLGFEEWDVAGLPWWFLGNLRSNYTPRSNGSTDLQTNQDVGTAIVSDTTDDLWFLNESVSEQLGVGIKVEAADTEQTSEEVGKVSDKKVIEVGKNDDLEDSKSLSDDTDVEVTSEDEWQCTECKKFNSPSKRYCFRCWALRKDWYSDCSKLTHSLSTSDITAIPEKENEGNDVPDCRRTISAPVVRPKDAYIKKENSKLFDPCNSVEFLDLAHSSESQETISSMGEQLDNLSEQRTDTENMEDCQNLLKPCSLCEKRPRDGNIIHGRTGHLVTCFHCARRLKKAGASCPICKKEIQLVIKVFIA
Target sequence (Q00987 whole entry, looked up): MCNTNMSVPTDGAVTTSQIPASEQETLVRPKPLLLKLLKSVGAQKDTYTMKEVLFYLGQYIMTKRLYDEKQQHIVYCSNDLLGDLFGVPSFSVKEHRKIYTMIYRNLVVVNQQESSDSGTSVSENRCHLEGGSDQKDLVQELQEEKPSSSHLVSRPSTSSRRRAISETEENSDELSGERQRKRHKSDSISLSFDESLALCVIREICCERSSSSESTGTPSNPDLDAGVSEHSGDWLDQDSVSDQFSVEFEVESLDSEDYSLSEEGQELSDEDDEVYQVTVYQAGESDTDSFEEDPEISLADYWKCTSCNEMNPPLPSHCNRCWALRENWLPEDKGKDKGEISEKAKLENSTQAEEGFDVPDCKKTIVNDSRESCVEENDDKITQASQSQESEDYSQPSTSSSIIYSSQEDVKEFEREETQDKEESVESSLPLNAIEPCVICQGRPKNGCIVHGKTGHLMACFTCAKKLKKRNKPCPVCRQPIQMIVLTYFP
CSC inhib: blocks cancer stem cells. AID 2717. inhibition, % at 7.5 µM. cancer stem cell-like cells viability, luminescence. hit rate 1.1% among 300,000; in the data active means inhibition above about 75%; inconclusive means no clear call, values can overlap the other calls; tested in HMLE shEcad cells
PP5 inh: PP5 (human) phosphatase inhibition; P53041; purified PP5c, OMFP substrate fluorescence; inhibition, % at 6.7 µM; hit rate 0.18% among 320,000;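 active means inhibition above the campaign's mean inhibition across all tested compounds plus 3 SD, cut at about 9.5% in these data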
PP1 inh: blocks human PP1-alpha phosphatase, a PP5 counter-screen | inhibition, % at 6.7 µM | hit rate 0.9% among 320,000 | purified PP1alpha, OMFP fluorescence | AID 2235;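 active means inhibition above the mean inhibition of all tested compounds plus 3 SD, computed separately for each screening campaign, cut at about 15% in these data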
Calb FLC: C. albicans growth modulation with fluconazole. growth inhibition, % (no concentration beside the values). hit rate 0.57% among 300,000. C. albicans CaCi-2 (fluconazole-resistant clinical isolate) + fluconazole, Alamar Blue growth, 48 h;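 active means growth inhibition above about 58% in most replicates, limit read from the data, passing the limit was not always enough; inconclusive means exactly half the replicates above a set limit; inactive means most replicates below a set limit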;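 further: all wells also contain fluconazole at 8 µg/ml as a sub-toxic cotreatment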
Beta cell apopt: blocks beta cell apoptosis | protection from apoptosis, % (no concentration beside the values) | hit rate 0.8% among 300,000 | INS-1E cytokine-induced death, ATP luminescence, 48 h; percent of positive-control rescue, neutral wells zero;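 active means Every replicate reaches about 75%, or at least half do and their mean reaches it too, limit read from the data; inconclusive means At least half of replicates reach the limit but their mean does not; inactive means Under half of replicates reach the limit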;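 further: higher means more ATP so stronger rescue from cytokine killing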
Of the large screens only hits and unclear results are named; the others gave an inactive call. Hits are enriched below; roughly 4.9% of the tested compounds scored in any of these assays.

O=[N+]([O-])c1ccc(N/N=C/c2c[nH]c3ccccc23)cc1	CSC inhib 96.1
CC1CCN(c2oc(-c3ccc(F)cc3)nc2C#N)CC1	none
CCOC(=O)/C(=C\c1ccc(OC(F)F)cc1)C1=Nn2c(nnc2-c2ccc(Cl)cc2)SC1	CSC inhib 100, Calb FLC inconclusive, Beta cell apopt 131 (no result: Mdm2-MdmX inh)
Cc1cccc(NC(=S)NNC(=O)c2cc3c(s2)CCC(C)C3)c1C (configuration not stated)	Calb FLC 110 (no result: CSC inhib)
CC(C)(C)c1cc(NCc2ccccn2)n2ncc(-c3ccccc3)c2n1	CSC inhib 78 (no result: Beta cell apopt)
CCN(CC)CCCNC(=S)N1CCN(c2nc(-c3ccc(F)cc3)cs2)CC1	CSC inhib 93
CCn1c(=O)c(C(=O)NCc2ccccc2OC)c(O)c2ccccc21	CSC inhib 76
COc1ccc(N(CC(=O)N2CCOCC2)S(C)(=O)=O)cc1Cl	none
CC(=O)c1ccc2c(c1)C1C=CCC1C(c1ccc(S(=O)(=O)N3CCOCC3)cc1)N2 (configuration not stated)	none (no result: Mdm2-MdmX inh, Calb FLC)
COc1ccc([C@@H]2[C@@H]3C(=O)N(C(C)(C)C)C(=O)[C@@H]3[C@]3(Cc4ccccc4)C(=O)N(c4ccc(OC)cc4)C(=O)N23)cc1	none
Cc1ccsc1/C=C/C1=Cc2c(sc(NC(=O)CSc3n[nH]c(N)n3)c2C#N)C(C)(C)C1	PP1 inh 17 (no result: Beta cell apopt)
CN(C)S(=O)(=O)Oc1ccsc1C(=O)Nc1ccc(Cl)c(Cl)c1	none
CCCCOc1ccc(S(=O)(=O)N2CCN(c3ccc(N4CCN(CC)CC4)nn3)CC2)cc1	CSC inhib 95 (no result: Beta cell apopt)
CN(C)c1ncnc(N(C)C)c1[N+](=O)[O-]	none
Cc1ccc(-n2c(SCC(=O)NCc3ccco3)nc3sc4c(c3c2=O)CC(C)(C)SC4)cc1	none
CC1CCCN(C(=O)c2cccc(S(=O)(=O)Nc3cc(C(F)(F)F)ccc3Cl)c2)C1 (configuration not stated)	Calb FLC 94.1 (no result: Mdm2-MdmX inh)
O=C(O/N=C1/CCSc2ccccc21)c1ccc(F)cc1	Calb FLC 117.0
CCOC(=O)c1cccc(C2=CC(=O)C[C@H](c3ccc(Cl)cc3)C2)c1	CSC inhib 77 (no result: Calb FLC)
COc1ccc(Nc2nc(-c3cccs3)nc3ccccc23)cc1	CSC inhib 78, Calb FLC inconclusive
COc1ccc(O)c(C(=O)c2cnn(-c3ccccn3)c2)c1	none
CN(Cc1c(F)cccc1Cl)C(=O)c1cc2ccccc2o1	Beta cell apopt 98.9
COc1cc(CN2CCCC(C(=O)Nc3ccccc3Oc3cccnc3)C2)ccc1F (configuration not stated)	none (no result: CSC inhib)
COc1ccc(-c2nn(-c3ccccc3)cc2/C=C2/SC(=S)N(CCC(=O)O)C2=O)c(C)c1	CSC inhib 85
CC(C)(C)C1CCC2(CC1)C(C#N)=C(SCC(=O)NC1CCCCC1)NC(=O)C2C#N (configuration not stated)	CSC inhib inconclusive, Calb FLC inconclusive, Beta cell apopt 107.5
CC(=O)Nc1ccc(OCC(O)CN2CCN(c3cc(Cl)ccc3C)CC2)cc1 (configuration not stated)	CSC inhib 84 (no result: Beta cell apopt)
FC(F)(F)c1cnc(/C=C/Nc2ccccc2Cl)c(Cl)c1	none
COc1ccccc1N(C)S(=O)(=O)c1ccc(C(=O)N(C)Cc2ccc(Cl)s2)cc1	none (no result: CSC inhib, Calb FLC)
O=c1c2cn[nH]c2nc(SCc2ccccc2F)n1-c1ccc(Br)cc1	CSC inhib 105
O=C1/C(=C/c2ccc(O)c(O)c2)SC(=S)N1Nc1ccccc1	Calb FLC 114 (no result: Mdm2-MdmX inh, CSC inhib, PP5 inh, PP1 inh, Beta cell apopt)
CCN(CCO)c1ncnc2c1sc1nc(C(C)C)c3c(c12)CC(C)(C)OC3	none
CC(c1ccco1)N(C(=O)c1ccc(Cl)c([N+](=O)[O-])c1)c1ccccn1 (configuration not stated)	none
Cc1nc2ccccc2c(=O)n1/N=C/c1c(O)ccc2ccccc12	Beta cell apopt 85
CCOC(=O)C(=Cc1cc(=O)c(OC)co1)C(=O)OCC	Calb FLC 94 (no result: Mdm2-MdmX inh, CSC inhib, PP5 inh, PP1 inh, Beta cell apopt)
O=C(N1CCCCC1)C1(S(=O)(=O)c2ccccc2)CC=CC1	none
NCCCn1c(C(=O)c2cc(Cl)c(N)c(Cl)c2)c2ccc(C(F)(F)F)cc2[n+]1[O-]	none
COC(=O)C1CCN(C(=O)c2oc3c(Cl)cc(C)cc3c2C)CC1	none
CCOc1ccc(N(CC(=O)Nc2ccc(C)cc2)S(=O)(=O)c2c(C)noc2C)cc1	none (no result: Beta cell apopt)
COc1cccc(C2C(C#N)=C(N)Oc3cc(N)ccc32)c1OC (configuration not stated)	none (no result: Beta cell apopt)
Cn1nc(CC(=O)Nc2ccc3c(c2)OCCO3)c2ccccc2c1=O	Beta cell apopt 75.4
COc1ccc(C(=O)N/C(=C/c2ccccc2F)C(=O)NCCN2CCOCC2)cc1OC	none (no result: Calb FLC)
CCOc1ccc(/C=C/C2=Cc3c(sc(NC(=O)CSc4n[nH]c(N)n4)c3C#N)C(C)(C)C2)cc1	PP1 inh 22
CCn1c(=O)c(C(=O)NCc2ccccc2)c(O)c2ccccc21	none
O=C(Cn1c(COc2ccccc2)nc2ccccc21)Nc1cc(Cl)cc(Cl)c1	none (no result: Beta cell apopt)
CCn1cnc2cc([N+](=O)[O-])ccc21	none
Cc1ccccc1-n1c(=O)c(C#N)cc2c(=O)n3ccccc3nc21	Calb FLC 54 (no result: Beta cell apopt)
COc1ccccc1C(=O)NC(=O)COC(=O)c1cccc(C)c1O	none
CC[C@H](C)[C@@H](C(=O)NCCCCCCCCCCC(=O)N1CCN(C(=O)OC(C)(C)C)CC1)n1cc(CCCCCNC(=O)OC(C)(C)C)nn1	Beta cell apopt 101 (no result: Calb FLC)
COc1ccc(OC)c(N2Cc3cc(C)c(C)cc3C2)c1	PP1 inh 16.8
C=CCSc1n[nH]c(-c2ccc(OCCC)cc2)n1	Calb FLC 112
S=C(NCc1ccco1)N1CCN(c2ccccc2Cl)CC1	none
Cc1ccc(CSCc2nc3ccccc3[nH]2)cc1	none (no result: Mdm2-MdmX inh, CSC inhib, PP5 inh, PP1 inh, Beta cell apopt)
Cc1ccccc1N(CC(=O)NC1CCCCC1)C(=O)CCC(=O)Nc1nccs1	PP1 inh 17.2
CCOC(=O)c1c(CSc2ccc(C)cc2)oc2ccc(O)cc12	CSC inhib 135.2
Cc1ccc(-c2cc(C(=O)NCc3ccco3)no2)cc1	none
Cc1ccc(C)c(CNS(=O)(=O)c2c(C)[nH]c(C)c2C(=O)N2CCCCC2)c1	none
CCN(CC)c1ccc(N=C2C(=O)Nc3ccccc32)cc1	Beta cell apopt 87
O=c1c2ccccc2nc(N/N=C/c2ccc(O)cc2)n1O	none
COc1ccc(NC(=O)c2ccc(CN(c3cc(Cl)ccc3C)S(=O)(=O)c3ccccc3)cc2)cc1OC	none
CCCn1c(=O)c(C(=O)NCc2ccccc2OC)c(O)c2ccccc21	none
CCNC(=S)NNC(=O)c1ccccn1	none
C/C(=N\N1C(=O)CSC1=S)c1ccc(Br)cc1	Calb FLC 73
O=C(Nc1cccc(S(=O)(=O)NC2=NCCCCC2)c1)c1cc(-c2ccncc2)nc2ccccc12	Calb FLC inconclusive
Cc1cccc(NC(=O)COC(=O)c2ccccc2SCC(=O)N2CCCC2)c1	none
O=C1c2cccc3c(O)ccc(c23)C(=O)N1Cc1ccccc1	Calb FLC 99.5
CCCNCC1C(Oc2ccc(Cl)cc2)C(=O)N1c1ccccc1C (configuration not stated)	none
CCc1ccc(-c2ccc(SCC(=O)Nc3nnc(C)s3)nn2)cc1	none
C=CCn1c(O)c(C2=c3ccccc3=NC2=O)c2ccccc21	CSC inhib 96

Compound activity from PubChem.
